Screening data: PubChem, several laboratories
Sa ugtP lethal = growth inhibition of ugtP-null S. aureus, primary screen, RN4220 ugtP deletion, OD600; growth inhibition, % (concentration not given with the values); AID 1259309, 2017; 16 h; 330,000 compounds, 0.54% hits; in the data active = growth inhibition above about 68%;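 also: plate controls were untreated wells for no effect and antibiotic for full effect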
PfHsp40 yeast = rescue of yeast from PfHsp40 toxicity, primary screen, S. cerevisiae, ATP luminescence; growth rescue, % at 12.5 µM; S. cerevisiae expressing PfHsp40, growth rescue; 340,000 compounds, 0.68% hits; in the data active = growth rescue above about 28%, passing the limit was not always enough;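 also: yeast W303a lacking pdr1 and pdr3 grown in galactose medium; growth measured after three days at 30 °C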
BioA inh = M. tuberculosis BioA enzyme inhibitors, primary screen, biochemical, plate reader, single point, HTS | purified M. tuberculosis BioA enzyme | inhibition, % at 9.99 µM | 360,000 compounds, 0.096% hits; in the data active = inhibition above about 40%
Mtb betalactam = beta-lactam sensitization of Mtb H37Rv, H37Rv; inhibition, % at 25 µM; 330,000 compounds, 0.27% hits; M. tuberculosis H37Rv growth with meropenem, percent inhibition; call rule not given here;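 also: growth measured after seven days incubation then overnight dye step; 0% = bacteria only wells and 100% = bacteria with antibiotic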
RN4220 kill = growth inhibition of S. aureus RN4220, primary screen, OD600; 330,000 compounds, 0.33% hits; AID 1259311, 2017; inhibition, % (concentration not given with the values); 16 h; in the data active = inhibition above about 85%;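 also: plate controls were untreated cells for no effect and reference antibiotic for full effect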
Active calls of the source: *; ? = inconclusive; · = no result given; + = active, no number. The list is not random: actives were taken first. Their share in the collection is about 0.9%.

SMILES | Sa ugtP lethal | PfHsp40 yeast | BioA inh | Mtb betalactam | RN4220 kill
CCCCC(=O)NC(=S)Nc1ccccc1N1CCCCC1 | 84* | -1 | -3 | 60 | -1
CN1CCC(Oc2ccc(Sc3ccccc3)cc2)CC1 | 94* | 0 | 3 | 3 | -1
CCn1c(=O)c(C(=O)Nc2nc3ccccc3[nH]2)c(O)c2ccccc21 | 100* | ? | 1 | 100 | 100*
COc1cc(NC(=O)c2cc(C)on2)cc(C(=O)Nc2cccc(C(F)(F)F)c2)c1 | · | 50* | -1 | -13 | ·
CCOC(=O)c1c(NC(=O)CSc2nnc(Cc3ccccc3)o2)sc(C)c1C | 98* | 3 | 0 | 91 | 19
CCN=C1SC(=Cc2ccc(Sc3ccc(Cl)cc3)o2)C(=O)N1CC | -9 | · | · | · | 0
C=Cn1c(C(=O)O)ccc1-c1ccc(CC)cc1 | 55 | 8 | · | -3 | -3
O=[N+]([O-])c1ccc2c(c1)Cc1cc(O)ccc1-2 | 26 | 51* | · | · | -7
COc1ccc(CCNC(=O)COC(=O)c2ccc([N+](=O)[O-])o2)cc1 | 7 | 123* | 0 | 89 | 5
Cc1ccc(NC2=C/C(=N\S(=O)(=O)c3cccs3)c3ccccc3C2=O)c(C)c1 | -5 | -2 | -3 | 100 | 11
Cc1cc(NC(=O)Nc2cccc(Cl)c2)n(-c2ccccc2)n1 | 3 | -1 | · | -10 | 8
c1ccc(CSc2nnc(-c3cccnc3)o2)cc1 | 7 | 1 | · | 72 | 3
O=C(NCCc1ccccc1)c1cc(-c2ccccc2)c(N2CCOCC2)s1 | 7 | -1 | 0 | 7 | 4
O=C(CN1C(=O)COc2ccccc21)N1CCN(c2ccccc2F)CC1 | -1 | 83* | 6 | 6 | -2
CCN1/C(=C/c2ccc3cc(C)ccc3[n+]2C)Sc2ccc3sccc3c21 | 100* | 153* | -3 | · | 99*
O=C(C=Cc1cccs1)N1CCC2(CC1)Oc1ccc(F)cc1C(=O)C21CC(c2ccc(Cl)cc2)=NO1 (stereo not given) | 0 | · | · | · | 1
CCCc1nnc(NC(=O)c2c(O)c3cccc4c3n(c2=O)CCC4)s1 | 96* | · | · | 4 | 88*
COc1cccc(-c2sc3ccc(OC)cc3c2-c2ccc(C(N)=O)cc2)c1 | 7 | 0 | -1 | 2 | 2
CC[C@@]12C(=O)N(c3cccc(Br)c3)C(=O)N1C(c1cccc(C)c1)C1C(=O)N(Cc3ccccc3)C(=O)C12 (stereo not given in full) | -18 | · | · | · | 5
CC(CSc1n[nH]c(=S)s1)c1ccccc1 (stereo not given) | -5 | ? | -2 | · | 12
CCn1cc(C(=O)O)c(=O)c2cc(F)c(N3CCN(C(=S)NC(=O)c4ccccc4F)CC3)cc21 | 99* | 0 | · | 75 | 99*
C=C(Cl)CSC(=S)N(CC)CC | 15 | -1 | 0 | 12 | 7
CCOC(=O)C1C2COc3cc(OC)ccc3C2N2C(=O)N(c3cccc(C)c3)C(=O)[C@@]12C (stereo not given in full) | -13 | · | · | · | 8
Oc1ccccc1N=Cc1c(O)ccc2oc3c(c12)CCCC3 | · | 190* | -2 | 98 | ·
Cc1cccc(-c2nnc(SCC#N)n2Cc2ccccc2)c1 | 6 | 0 | 15 | -8 | 4
SMILES | Sa ugtP lethal | PfHsp40 yeast | BioA inh | Mtb betalactam | RN4220 kill
Cc1cccc(NC(=S)N/N=C/c2ccc([N+](=O)[O-])s2)c1 | · | 56* | 0 | 84 | ·
CNc1cc(-n2nc(C)cc2-c2ccccc2)ncn1 | 6 | -1 | 2 | -8 | -1
COc1ccccc1NC(=S)NC(=O)/C=C/c1cccs1 | + | 8 | · | -4 | 90
CC(=O)O[C@H]1[C@@H](O)[C@H](O)[C@H](Oc2c(O)c(C)c3c4c2[C@@H](C)CC[C@@H]4[C@@H](C)C[C@H]3C=C(C)C)O[C@H]1C | · | 125* | -1 | 28 | ·
CCn1nc(-c2cccs2)nc2c(=O)n(C)c(=O)nc1-2 | 100* | 0 | 4 | · | 99*
CC(=O)N1CCN(C(=S)c2ccc(Cl)cc2)CC1 | 2 | -1 | · | 1 | -6
Cc1cccc(C2C3C(=O)N(Cc4ccccc4)C(=O)C3[C@]3(Cc4ccccc4)C(=O)N(c4ccccc4)C(=O)N23)c1 (stereo not given in full) | 4 | · | · | · | 8
C=CCn1c(=O)c(C(=O)Nc2cccnc2)c(O)c2ccccc21 | 61 | -1 | 3 | 1 | 99*
C=C(C)COc1ccc(-c2[nH]ncc2-c2ccccc2OC)c(O)c1 | 23 | 0 | 2 | 5 | -15
COCCn1c(C(=O)N2CCCC2)cc2c1CC1CN(C(=O)c3ccccc3)[C@@](Cc3ccc(F)cc3)(C(=O)OC)C21 (stereo not given in full) | 6 | · | · | · | 4
COc1ccccc1NS(=O)(=O)c1cccc(C(=O)NN=Cc2ccc([N+](=O)[O-])o2)c1 | 99* | · | · | · | 98*
CC(=O)OC1CC[C@@]2(C)C(=CCC3C2CC[C@]2(C)C(=O)CCC32)C1 (stereo not given in full) | 87* | · | · | · | -5
COc1cc(/C=C/C(=O)Nc2ccc(OC)c(S(=O)(=O)N3CCOCC3)c2)ccc1OC(F)F | 87* | 1 | 0 | 2 | -12
O=C(NCc1nc2ccccc2[nH]1)C1=CC(c2ccc(Br)cc2)CC(OCCCCO)O1 (stereo not given) | -9 | · | · | · | -3
CCOC(=O)c1sc(N)nc1-c1ccccc1 | 12 | 94* | -1 | -2 | 4
O=C1C2=C(NC(=S)NC2c2ccc(Cl)cc2)NC(c2ccc(Cl)cc2)N1c1ccc(Cl)cc1 (stereo not given) | 93* | -1 | -1 | -1 | 100*
Cc1ccc(CN2CCC(CNC(=O)Nc3ccccc3F)CC2)cc1 | 13 | 55* | -1 | -1 | 1
Nc1ccc2oc(-c3ccccc3Cl)cc(=O)c2c1O | 94* | 8 | -3 | 2 | 14
CCCCNC(=O)OC1CC2CCC(=O)N3CCC(C1)C23 (stereo not given) | -1 | · | · | · | 5
CC1ON(C2CCCCC2)C2c3nc4ccccc4n3CC12 (stereo not given) | 4 | · | · | · | 2
O=S(=O)(Nc1ccc(S(=O)(=O)Nc2ccccc2)cc1)c1ccccc1 | 15 | 0 | -2 | 10 | -5
CCOC1OC(C(=O)NCc2ccccc2)=CC(c2csc3ccccc23)C1CCCO (stereo not given) | -8 | · | · | · | 6
O=[N+]([O-])c1c(Nc2ccccc2O)cc(Cl)c2nonc12 | 87 | -2 | 3 | 10 | 98*
CCN1/C(=C/c2ccc3cc(C)ccc3[n+]2CC)Sc2cc(C)ccc21 | 100* | -3 | 3 | · | 100*
CCC(Cc1c(I)cc(I)c(N)c1I)C(=O)O (stereo not given) | 8 | 187* | -7 | -6 | 8
